Measurements as given in PubChem BioAssay AID608 (Sanford-Burnham Center for Chemical Genomics, 2007).
Among all 3,800 compounds or so, about 50 (1%) were called active. The rule behind the calls is not given here. This is one part of the list. Entries that show only a call come without a potency. Potency and affinity values are given separately.

What follows are compounds tested against Peptidyl-prolyl cis-trans isomerase FKBP1A (Homo sapiens) (UniProt P62942) (assay: small-molecule binding to FKBP12 – biophysical, NMR detection (AID 608)). Conditions: purified FKBP12.
Peptidyl-prolyl cis-trans isomerase FKBP1A (Homo sapiens), sequence (P62942 whole entry, looked up): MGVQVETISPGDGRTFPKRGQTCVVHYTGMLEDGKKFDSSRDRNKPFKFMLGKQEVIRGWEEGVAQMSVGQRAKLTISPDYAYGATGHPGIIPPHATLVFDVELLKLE
O=C(Nc1ccc(OCC(=O)N2CCOCC2)cc1)c1cccnc1 was tested, and the outcome was “inactive”.
